According to PubChem BioAssay (EPA / NIEHS):
Records with an inconclusive call do not appear. Active and inactive are the calls of the source. How the source made its calls: active means hit-call score of the fitted dose curve at least 0.9, where 1 is the maximum; inconclusive means response in the unintended direction; inactive means score below 0.9.

How the values were obtained:
[1] = read-out: xenobiotic metabolism (CYP1A2), CYP1A2 (gene 1544); assay: CLD_CYP1A2_24hr: CellzDirect (CLD) Gene Expression Assay for xenobiotic metabolism (CYP1A2) at 24 hours (AID 2283683)
Procedure, shortened: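 Primary human hepatocytes from two donor preparations dosed daily with multiple concentrations of chemical, 0.2% DMSO vehicle. CYP1A2 mRNA at 24 h quantified by qNPA chemiluminescence; gain of signal analyzed relative to DMSO. Cytotoxicity flagged by phase-contrast morphology.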

[2] = read-out: ABC Transporter (ABCB1), ABCB1 (gene 5243); assay: CLD_ABCB1_24hr: CellzDirect (CLD) Gene Expression Assay for ABC Transporter (ABCB1) at 24 hours (AID 2283684);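 on AC50: potency for increase in ABCB1 mRNA relative to DMSO vehicle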
Procedure, shortened: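 Primary human hepatocytes, two donor preparations, dosed daily with fresh solutions; vehicle 0.2% DMSO; harvested at 24 h. ABCB1 mRNA measured by quantitative nuclease protection assay (chemiluminescence); morphology-based cytotoxicity annotated.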

[3] = read-out: Cytochrome P450 2C9 (Homo sapiens) (UniProt P11712); assay: CLD_CYP2C9_24hr: CellzDirect (CLD) Gene Expression Assay for xenobiotic metabolism (CYP2C9) at 24 hours (AID 2283688)
Procedure, shortened: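 Primary human hepatocytes from two donor preparations, dosed daily for two days at multiple concentrations; vehicle 0.2% DMSO. CYP2C9 mRNA induction at 24 h measured by qNPA chemiluminescence relative to DMSO; cytotoxicity annotated from morphology.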

[4] = read-out: alkyl and aryl transferase (GSTA2), GSTA2 (gene 2939); assay: CLD_GSTA2_24hr: CellzDirect (CLD) Gene Expression Assay for alkyl and aryl transferase (GSTA2) at 24 hours (AID 2283693)
Procedure, shortened: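 Primary human hepatocytes (two donor preparations) dosed daily for two days with chemicals at multiple concentrations (vehicle 0.2% DMSO); GSTA2 mRNA at 24 h measured by qNPA chemiluminescence, gain-of-signal versus DMSO.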

[5] = read-out: Cytochrome P450 3A4 (Homo sapiens) (UniProt P08684); assay: CLD_CYP3A4_48hr: CellzDirect (CLD) Gene Expression Assay for xenobiotic metabolism (CYP3A4) at 48 hours (AID 2283698)
Procedure, shortened: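 Primary human hepatocytes from two donor preparations dosed daily for two days with multiple chemical concentrations, 0.2% DMSO vehicle. CYP3A4 mRNA at 48 h by quantitative nuclease protection assay, chemiluminescence, positive fit versus DMSO; cytotoxicity flagged morphologically.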

[6] = read-out: sulfotransferase (SULT2A), SULT2A1 (gene 6822); assay: CLD_SULT2A_24hr: CellzDirect (CLD) Gene Expression Assay for sulfotransferase (SULT2A) at 24 hours (AID 2283694);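 on AC50: potency for increased SULT2A1 mRNA level as induction over DMSO baseline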
Procedure, shortened: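 Primary human hepatocytes from two donor preparations were dosed daily with fresh solutions, vehicle 0.2% DMSO. At 24 h, lysates went to quantitative nuclease protection (qNPA) with S1 digestion and chemiluminescent readout. Cytotoxicity was annotated from phase-contrast morphology.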

[7] = read-out: ABC Transporter (ABCB1), ABCB1 (gene 5243); assay: CLD_ABCB1_48hr: CellzDirect (CLD) Gene Expression Assay for ABC Transporter (ABCB1) at 48 hours (AID 2283695);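 on AC50: potency for induction meaning increase of mRNA over DMSO vehicle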
Procedure, shortened: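 Primary human hepatocytes from two donor preparations dosed daily on two consecutive days with 0.2% DMSO vehicle. Harvest at 48 h. ABCB1 mRNA quantified by qNPA with chemiluminescence and fitted for gain of signal versus DMSO.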

[8] = read-out: organic anion transporter (SLCO1B1), SLCO1B1 (gene 10599); assay: CLD_SLCO1B1_24hr: CellzDirect (CLD) Gene Expression Assay for organic anion transporter (SLCO1B1) at 24 hours (AID 2283690)
Procedure, shortened: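 Primary human hepatocytes (two donor preparations) dosed daily for two days with chemicals at multiple concentrations, 0.2% DMSO vehicle. SLCO1B1 mRNA at 24 h measured by qNPA chemiluminescence; induction fitted relative to DMSO.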

[9] = read-out: glucuronosyltransferase (UGT1A1), UGT1A1 (gene 54658); assay: CLD_UGT1A1_24hr: CellzDirect (CLD) Gene Expression Assay for glucuronosyltransferase (UGT1A1) at 24 hours (AID 2283696)
Procedure, shortened: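 Primary human hepatocytes from two donor preparations were dosed (0.2% DMSO vehicle) and harvested at 24 h; UGT1A1 mRNA induction was quantified by chemiluminescent qNPA, fitted as gain relative to DMSO.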

[10] = read-out: Cytochrome P450 2B6 (Homo sapiens) (UniProt P20813); assay: CLD_CYP2B6_24hr: CellzDirect (CLD) Gene Expression Assay for xenobiotic metabolism (CYP2B6) at 24 hours (AID 2283686)
Procedure, shortened: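 Primary human hepatocytes dosed daily for two days with fresh solutions, harvested at 24 hours; mRNA induction quantified by qNPA chemiluminescence, gain of signal vs 0.2% DMSO vehicle. Cytotoxicity annotated from phase-contrast morphology.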

Chain of Cytochrome P450 3A4 (Homo sapiens) (P08684 whole entry, looked up): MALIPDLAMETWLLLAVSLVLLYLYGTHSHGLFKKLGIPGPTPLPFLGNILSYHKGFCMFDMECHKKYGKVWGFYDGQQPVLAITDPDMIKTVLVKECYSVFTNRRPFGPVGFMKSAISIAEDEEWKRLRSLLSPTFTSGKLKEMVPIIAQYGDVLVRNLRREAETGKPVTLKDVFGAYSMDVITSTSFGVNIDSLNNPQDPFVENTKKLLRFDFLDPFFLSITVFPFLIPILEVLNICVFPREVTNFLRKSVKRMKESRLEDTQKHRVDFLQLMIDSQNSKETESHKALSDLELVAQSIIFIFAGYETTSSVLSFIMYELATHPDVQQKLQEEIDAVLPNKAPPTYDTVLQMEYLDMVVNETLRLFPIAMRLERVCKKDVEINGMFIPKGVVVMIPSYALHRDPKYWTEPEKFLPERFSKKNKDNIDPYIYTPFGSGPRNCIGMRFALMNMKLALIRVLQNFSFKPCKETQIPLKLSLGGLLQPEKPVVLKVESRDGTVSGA

O=[N+]([O-])c1c(Cl)c(Cl)c(Cl)c(Cl)c1Cl
outcome [1]: inactive
outcome [2]: inactive
outcome [3]: inactive
outcome [4]: inactive
AC50 [5]: 3.39 µM (active)

CC(C)(C)C(O)/C(=C\c1ccc(Cl)cc1Cl)n1cncn1 (configuration not stated)
AC50 [1]: 0.825 µM (active)
AC50 [2]: 29.4 µM (active)
outcome [3]: inactive
outcome [4]: inactive
outcome [6]: inactive
AC50 [7]: 31.3 µM (active)
AC50 [5]: 1.9 µM (active)

OCCOc1ccccc1
outcome [1]: inactive
outcome [2]: inactive
outcome [3]: inactive
outcome [8]: inactive
outcome [4]: inactive

CC(C)OC(=O)Nc1cccc(Cl)c1
AC50 [1]: 2.34 µM (active)
outcome [2]: inactive
outcome [3]: inactive
outcome [8]: inactive
outcome [4]: inactive
outcome [6]: inactive
AC50 [5]: 36.3 µM (active)

CCCN(CCC)c1c([N+](=O)[O-])cc(C(F)(F)F)cc1[N+](=O)[O-]
AC50 [1]: 5.03 µM (active)
outcome [2]: inactive
outcome [3]: inactive
outcome [4]: inactive
outcome [6]: inactive
outcome [7]: inactive
outcome [9]: inactive
AC50 [5]: 8.57 µM (active)

CCC(C)(C)C(=O)OC1=C(c2ccc(Cl)cc2Cl)C(=O)OC12CCCCC2
outcome [1]: inactive
outcome [2]: inactive
outcome [3]: inactive
outcome [7]: inactive
AC50 [5]: 34.8 µM (active)

C#CCN1C(=O)COc2cc(F)c(N3C(=O)C4=C(CCCC4)C3=O)cc21
outcome [1]: inactive
outcome [2]: inactive
outcome [3]: inactive
outcome [4]: inactive
outcome [6]: inactive
outcome [7]: inactive
AC50 [5]: 4.94 µM (active)

Clc1ccccc1-c1nnc(-c2ccccc2Cl)nn1
AC50 [1]: 4.38 µM (active)
outcome [2]: inactive
AC50 [10]: 9.29 nM (active)
outcome [3]: inactive
outcome [4]: inactive
AC50 [6]: 852 nM (active)
AC50 [5]: 6.89 µM (active)

O=C(O)CCCOc1ccc(Cl)cc1Cl
outcome [1]: inactive
outcome [2]: inactive
outcome [3]: inactive
outcome [6]: inactive
outcome [7]: inactive

COP(=S)(OC)Oc1ccc([N+](=O)[O-])cc1
AC50 [1]: 2.07 µM (active)
outcome [2]: inactive
outcome [3]: inactive
outcome [8]: inactive
outcome [6]: inactive
outcome [7]: inactive
outcome [9]: inactive
AC50 [5]: 8.47 µM (active)

COC(=O)c1ccccc1CS(=O)(=O)NC(=O)Nc1nc(OC)cc(OC)n1
AC50 [1]: 20 µM (active)
outcome [2]: inactive
outcome [3]: inactive
outcome [4]: inactive
outcome [9]: inactive

COC(=O)c1ccccc1S(=O)(=O)NC(=O)N(C)c1nc(C)nc(OC)n1
outcome [1]: inactive
outcome [2]: inactive
outcome [3]: inactive
outcome [8]: inactive
outcome [4]: inactive
outcome [6]: inactive

CCN(CC)C(=O)SCc1ccc(Cl)cc1
outcome [1]: inactive
outcome [2]: inactive
AC50 [10]: 3930 nM (active)
outcome [8]: inactive
outcome [4]: inactive
outcome [7]: inactive
AC50 [5]: 20 µM (active)

CC(C)(C)C(O)C(Oc1ccc(Cl)cc1)n1cncn1 (configuration not stated)
AC50 [1]: 2.95 µM (active)
outcome [2]: inactive
outcome [3]: inactive
outcome [4]: inactive
outcome [6]: inactive
outcome [7]: inactive

CN1CSC(=S)N(C)C1
outcome [1]: inactive
outcome [2]: inactive
outcome [3]: inactive
outcome [8]: inactive
outcome [4]: inactive

CC1(C)C(C=C(Cl)Cl)C1C(=O)OC(C#N)c1ccc(F)c(Oc2ccccc2)c1 (configuration not stated)
outcome [1]: inactive
outcome [2]: inactive
outcome [10]: inactive
outcome [3]: inactive
AC50 [5]: 6.91 µM (active)

CCOC1Oc2ccc(OS(C)(=O)=O)cc2C1(C)C (configuration not stated)
outcome [1]: inactive
outcome [2]: inactive
outcome [3]: inactive
outcome [4]: inactive
outcome [6]: inactive
outcome [7]: inactive
AC50 [5]: 5.87 µM (active)

C[C@H]1[C@H](c2ccc(Cl)cc2)SC(=O)N1C(=O)NC1CCCCC1
AC50 [1]: 5.84 µM (active)
AC50 [2]: 35.2 µM (active)
outcome [3]: inactive
outcome [4]: inactive
outcome [6]: inactive
AC50 [7]: 35.5 µM (active)
AC50 [5]: 1.97 µM (active)

COc1cc(OC)nc(NC(=O)NS(=O)(=O)c2cc(NC=O)ccc2C(=O)N(C)C)n1
outcome [1]: inactive
outcome [2]: inactive
outcome [3]: inactive
outcome [8]: inactive
outcome [4]: inactive
outcome [6]: inactive
outcome [7]: inactive

CCOCN(C(=O)CCl)c1c(C)cccc1CC
AC50 [1]: 0.333 µM (active)
outcome [2]: inactive
outcome [3]: inactive
outcome [8]: inactive
outcome [4]: inactive
outcome [6]: inactive
outcome [7]: inactive
AC50 [5]: 2.16 µM (active)

Cc1cc(C)nc(NC(=O)NS(=O)(=O)c2ccccc2C(=O)OC2COC2)n1
outcome [1]: inactive
outcome [2]: inactive
outcome [10]: inactive
outcome [8]: inactive
outcome [4]: inactive
outcome [6]: inactive
outcome [7]: inactive

CNC(=O)CSP(=S)(OC)OC
outcome [1]: inactive
outcome [2]: inactive
outcome [10]: inactive
outcome [4]: inactive
outcome [6]: inactive
outcome [7]: inactive
outcome [9]: inactive

COc1nn(CSP(=S)(OC)OC)c(=O)s1
AC50 [1]: 3.12 µM (active)
outcome [2]: inactive
outcome [3]: inactive
outcome [6]: inactive

CCC(C)(NC(=O)c1cc(Cl)c(C)c(Cl)c1)C(=O)CCl (configuration not stated)
outcome [1]: inactive
outcome [2]: inactive
outcome [3]: inactive
outcome [4]: inactive
outcome [6]: inactive
outcome [7]: inactive
AC50 [5]: 2.52 µM (active)
